High-throughput results (PubChem BioAssay)
Hits are enriched below; roughly 2% of the tested compounds scored in any of these assays.
CHT PAM – CHT positive allosteric modulators, primary screen, cell-based, membrane potential dye, choline EC20. actives 0.49% (n = 310,000). CHT-expressing cells; stronger effect = higher value; LV-AA mutant CHT in HEK293 cells. B-score at 10 µM. AID 488977, 2010;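 active = initial fluorescence not abnormally high and integrated response B-score, plate-corrected, over 3 SD above library mean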
Target sequence (Q9GZV3 whole entry, looked up): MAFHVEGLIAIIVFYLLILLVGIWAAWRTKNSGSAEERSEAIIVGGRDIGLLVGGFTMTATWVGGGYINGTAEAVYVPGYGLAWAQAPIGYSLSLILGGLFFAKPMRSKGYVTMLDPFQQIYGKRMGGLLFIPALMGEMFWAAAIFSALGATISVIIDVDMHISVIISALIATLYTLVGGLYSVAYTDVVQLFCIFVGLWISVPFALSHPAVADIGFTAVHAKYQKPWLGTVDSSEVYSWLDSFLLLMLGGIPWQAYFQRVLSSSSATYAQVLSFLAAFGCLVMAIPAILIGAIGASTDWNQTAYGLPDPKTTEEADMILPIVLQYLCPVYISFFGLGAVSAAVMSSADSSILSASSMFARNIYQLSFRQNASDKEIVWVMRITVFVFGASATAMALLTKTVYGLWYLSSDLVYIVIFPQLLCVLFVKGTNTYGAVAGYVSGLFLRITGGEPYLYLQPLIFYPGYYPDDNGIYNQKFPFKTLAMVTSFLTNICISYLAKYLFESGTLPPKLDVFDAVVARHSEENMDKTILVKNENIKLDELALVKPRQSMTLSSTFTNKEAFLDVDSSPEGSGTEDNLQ
Kir21 block – inhibitors of mouse Kir2.1 inward-rectifier potassium channel; HEK293-Kir2.1, FluxOR thallium flux fluorescence; stronger effect = lower value; B-score at 10 µM; actives 0.85% (n = 310,000); AID 1672, 2009;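 active = fluorescence ratio B-score at or below minus 3 SD of library scores, with starting-brightness B-score within 2 SD, cut at about -4.2 in these data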;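 also: channel flux triggered by added potassium and thallium sulfate stimulus; B-score of peak minus minimum fluorescence over baseline after thallium stimulus; more negative B-score means stronger Kir2.1 block with less thallium influx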
CHT block – inhibitors of human choline transporter CHT; B-score at 10 µM; AID 488975, 2010; actives 0.86% (n = 310,000); CHT-expressing cells, membrane potential dye, choline response; stronger effect = lower value;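 active = B-score over 3 SD under the library average, and starting fluorescence ratio not unusually high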;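 also: choline stimulus applied at its EC90 after an EC20 pre-addition; B-score computed on integrated fluorescence ratio after choline addition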
H9c2 TAG inh – inhibitors of triacylglycerol accumulation, primary screen, cell-based, uHTS, fluorescence, H9c2. H9c2 cells, Nile Red lipid (TAG) fluorescence; cells loaded with 200 µM oleic acid. inhibition, % at 12.5 µM. actives 0.66% (n = 230,000). AID 651582, 2012;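 active = pattern-corrected inhibition of lipid staining of at least 50% with the nuclear-stain viability signal not falling by more than 50%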;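 also: 0% = DMSO wells and 100% = triacsin C control wells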
CHT block conf – CHT inhibitors, confirmation, cell-based, membrane potential dye, duplicate; shares compounds with CHT block; CHT activity remaining % of control (stronger effect = lower value), % at 10 µM; actives 70% (n = 2,400); AID 493221, 2011; CHT-expressing cells, choline membrane potential dye; LV-to-AA substituted CHT, HEK293 cells;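 active = choline transporter activity left, mean of duplicates at 10 µM, below buffer-only control mean minus 3 SD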;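 also: depolarization triggered by choline at its EC90 following an EC20 pre-addition; 0% = hemicholinium-3 full block and 100% = buffer-only control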
HEK293 MPD ctr – membrane potential effects in parental HEK293, counter-screen for CHT inhibitor project, cell-based, membrane potential dye. shares compounds with CHT block. membrane potential ratio readout (active if shifted either direction beyond buffer ±3SD; no single direction) at 10 µM. actives 4% (n = 2,400). choline response; active = decrease or increase beyond buffer ±3SD;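 also: parental cells lack the transporter so any hit is non-specific; ratio is peak minus trough fluorescence over baseline after EC90 choline challenge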
Numbers without * were called inactive; i = inactive; · = no result shown.

SMILES | CHT PAM | Kir21 block | CHT block | H9c2 TAG inh | CHT block conf | HEK293 MPD ctr
CCCn1c(=N)n(CC(O)COc2cccc(C)c2)c2ccccc21 (configuration not stated) | i | -2 | -5.3* | 6 | i | i
O=[N+]([O-])c1cc([N+](=O)[O-])c2cccnc2c1Oc1ccccc1O | i | -8.9* | -7* | · | 45%* | i
O=c1cc(CN2CCN(c3ccccc3O)CC2)nc2sccn12 | i | -1 | -8.8* | 9 | 42%* | i
CCOC(=O)c1cnc2c(c(C)nn2CC)c1NC1CC1 | i | 0.29 | i | -21 | · | ·
Cc1nc(SCC(=O)NC(=O)NCc2ccccc2)nc(C)c1C | i | -1.4 | -6.2* | · | 69%* | i
O=C(COc1ccccc1)NC(=S)Nc1cccc2c(O)cccc12 | · | · | · | 12 | · | ·
Cc1cc(Br)c(NC(=O)Cn2c([N+](=O)[O-])cnc2C)cc1C | i | 2.2 | i | · | · | ·
N#CC(C#N)=C(Nc1ccc(F)cc1)SCc1cccc(F)c1 | i | 0.06 | -5.8* | 7 | 65%* | i
CCCCNC(=O)c1onc(CSc2ccc(C(C)C)cc2)c1C(=O)O | i | 0.2 | -8.2* | 10 | 69%* | i
O=C(NCCCN1CCOCC1)c1onc(CSc2ccncc2)c1C(=O)NCCCN1CCOCC1 | i | 2.4 | i | -8 | · | ·
CCCC1=NN2C(=N)/C(=C\c3ccc(SCc4ccco4)o3)C(=O)N=C2S1 | i | -2.6 | -5.8* | · | 69%* | i
COc1ccc(OCCN(C)C(=O)c2cccc(S(=O)(=O)N(C)c3ccccc3)c2)cc1 | · | · | · | -30 | · | ·
O=C(Cn1nc(C(F)(F)F)cc1C1CC1)NCc1ccccc1F | i | 0.63 | -5.8* | · | 65%* | i
CC(C)(C)c1ccc(-c2nnc(N)s2)cc1 | i | 0.52 | -6* | 2 | i | i
CCOC(=O)c1[nH]ncc1CN1CCCC(C(=O)c2ccc(C(C)(C)C)cc2)C1 (configuration not stated) | i | -0.51 | -8.8* | -9 | i | i
Oc1ccc(Oc2ncc(Cl)cc2Cl)cc1 | i | 0.36 | -5.4* | · | 59%* | i
Cc1onc(-c2ccccc2Cl)c1C(=O)Nc1nnc(-c2cccc([N+](=O)[O-])c2)s1 | i | 1.2 | -6.9* | 14 | 51%* | i
N#Cc1ccc(C(=O)OCCCc2cc3ccccc3c(=O)o2)cc1 | · | · | · | 3 | · | ·
CCCCCCCC(=O)C(C)C(=O)N(C)[C@H](Cc1ccc(OC)cc1)C(=O)N(C)[C@H](C(N)=O)C(C)C (some centres not stated) | · | · | · | 7 | · | ·
O=C(NNC(=S)Nc1ccc(Br)cc1)c1ccccc1Br | i | 0.73 | -5.6* | -5 | 58%* | i
COc1ccc(NC(=O)C2CCC(C(C)(C)C)CC2)cc1S(=O)(=O)N1CCOCC1 (configuration not stated) | · | · | · | 15 | · | ·
O=C(NCc1ccccc1)c1sc(=S)n2c1[nH]c(=O)c1ccccc12 | i | -1.9 | -6.7* | -4 | 63%* | i
Cc1nc(SCC(=O)NC(=O)NCc2ccco2)nc(C)c1C | i | 1.4 | i | -1 | · | ·
O=C(Cc1ccc(Cl)cc1Cl)NCC1(N2CCOCC2)CCCCC1 | i | -1.6 | i | 0 | · | ·
COC(=O)c1cc(S(=O)(=O)N(C)Cc2ccco2)c[nH]1 | i | -0.14 | i | · | · | ·
SMILES | CHT PAM | Kir21 block | CHT block | H9c2 TAG inh | CHT block conf | HEK293 MPD ctr
c1ccc(COc2ccc(OCCCN3CCCC3)cc2)cc1 | i | -0.62 | i | · | · | ·
CCn1c(SCC(=O)Nc2ccc(C(C)=O)cc2)nc2nc3c(cc2c1=O)COC(C)(C)C3 | i | -7.5 | i | 20 | · | ·
COCCCNC(=O)c1c(N)n(/N=C/c2ccccn2)c2nc3ccccc3nc12 | · | 0.07 | · | 33 | · | ·
COc1ccc(NC(=O)c2cc(S(=O)(=O)N3CCCCC3)c[nH]2)cc1 | i | -0.18 | i | -11 | · | ·
COc1cccc(C2c3cc4c(cc3OC(N3CCOCC3)C2C)OCO4)c1O (configuration not stated) | · | · | · | -8 | · | ·
Cc1ccc(S(=O)(=O)N2[C@@H](c3ccc(Cl)cc3)C(C(=O)O)=CC[C@H]2c2ccc(Cl)cc2)cc1 | i | · | -5.7* | 5 | 62%* | i
Cc1cc(OCC(=O)NCC(c2ccc(F)cc2)N2CCOCC2)ccc1Cl (configuration not stated) | · | · | · | 3 | · | ·
CC(C)c1ccc(CCNC(=O)CCNS(=O)(=O)c2ccc(Br)cc2)cc1 | · | · | · | -15 | · | ·
N#Cc1c(N)oc(-c2ccccc2)c1-c1ccccc1 | i | 0.51 | i | -5 | · | ·
Oc1cccc(-n2nnnc2SCc2ccccc2F)c1 | i | -0.7 | -6.3* | · | 57%* | i
O=C(Nc1nccs1)C1CCN(S(=O)(=O)c2c(Cl)cccc2Cl)CC1 | i | -1.2 | -5.9* | · | i | i
N#Cc1ccccc1Sc1ccccc1C(=O)NCC(c1ccco1)N1CCCCC1 (configuration not stated) | · | · | · | -8 | · | ·
CC1=C(C(=O)Nc2cccc(C(=O)NC3CCCC(C)C3C)c2)SCCO1 (configuration not stated) | i | 0.68 | -5.6* | · | 57%* | i
Cc1ccc2c(c1)N(S(=O)(=O)c1ccc(CN3C(=O)c4cccnc4C3=O)s1)CCO2 | i | -0.03 | -5.2* | · | 69%* | i
COc1ccc(Cl)cc1NC(=O)c1nnn(CC(=O)Nc2ccc(C)c(C)c2)c1N | i | 1.4 | i | · | · | ·
CC(C)(C)CC(C)(C)NCC(O)COc1c(F)cc(Br)cc1F (configuration not stated) | i | · | -5.5* | 8 | 60%* | -9*
Cc1ccc2nc(NC(=O)C3CCCN(S(=O)(=O)c4cccc5nonc45)C3)sc2c1 (configuration not stated) | i | 0.31 | i | · | · | ·
CC(C)=CCN1CCN(Cc2cn(C(C)C)c3ccccc23)CC1CCO (configuration not stated) | i | 1.4 | -5* | · | 40%* | i
CCOC(=O)/C(C#N)=C/c1c[nH]c2ccccc12 | i | -0.73 | i | -8 | · | ·
